This is a sample that favours compounds with a hit; in the whole collection about 3.5% have one here.
GPR151 activ: activators of human GPR151, primary screen, cell-based, PathHunter beta-arrestin, luminescence | PathHunter beta-arrestin GPR151 cells | G-protein coupled receptor 151 (Homo sapiens), Q8TDV0 | AID 1508602, 2020 | activation, % at 11.2 µM | 650,000 compounds, 1% hits; in the data active means activation above about 4.9%
FBW7 act: FBW7 E3 ligase activators, primary screen, biochemical, AlphaScreen, human. F-box/WD repeat-containing protein 7 (Homo sapiens), Q969H0. AlphaScreen FBW7–phospho-cyclin E peptide binding, activator screen. normalized activity (activation), % at 26.1 µM. 650,000 compounds, 0.13% hits; in the data active means normalized activity above about 1.9%;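 further: purified mutant Fbw7 with reduced substrate affinity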
TEAD-YAP block: TEAD-YAP interaction inhibition, primary screen, TEAD-YAP interaction inhibitor project, luminescence, HEK-TIYL cells. TEAD-Gal4/YAP UAS-luciferase luminescence. inhibition, % at 9.12 µM. 640,000 compounds, 1.4% hits; in the data active means inhibition above about 32%
MITF primary: MITF inhibitors, primary screen, biochemical, AlphaScreen, human | AlphaScreen MITF homodimerization, bead proximity signal | inhibition, % at 2.6 µM | 650,000 compounds, 0.91% hits; in the data active means inhibition above about 50%
Target sequence (O75030 whole entry, looked up): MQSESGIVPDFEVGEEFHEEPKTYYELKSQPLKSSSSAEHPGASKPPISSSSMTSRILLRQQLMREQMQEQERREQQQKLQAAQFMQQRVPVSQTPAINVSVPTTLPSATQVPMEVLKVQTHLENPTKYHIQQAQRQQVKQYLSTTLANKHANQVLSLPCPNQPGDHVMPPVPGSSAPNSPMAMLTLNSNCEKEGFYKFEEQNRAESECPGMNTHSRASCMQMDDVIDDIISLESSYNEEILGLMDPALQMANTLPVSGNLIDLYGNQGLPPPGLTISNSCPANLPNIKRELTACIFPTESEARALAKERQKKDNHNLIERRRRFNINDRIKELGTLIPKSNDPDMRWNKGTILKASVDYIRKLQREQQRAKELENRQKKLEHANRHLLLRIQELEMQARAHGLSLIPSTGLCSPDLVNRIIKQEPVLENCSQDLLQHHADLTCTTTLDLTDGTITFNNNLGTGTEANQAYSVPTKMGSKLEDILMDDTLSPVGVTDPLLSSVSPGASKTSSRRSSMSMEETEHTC
MITF inh conf: MITF inhibitors, retest of hits, confirmation, biochemical, AlphaScreen, triplicate. shares compounds with MITF primary. AlphaScreen MITF homodimerization, biotin/His-MITF beads. inhibition, % at 2.6 µM. 4,700 compounds, 16% hits;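 active means inhibition above a cutoff derived from the DMSO control wells, cut at about 28% in these data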;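 further: inhibitors lower the bead chemiluminescence by keeping MITF from dimerizing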
AS interf DR: AlphaScreen optical interference compounds, dose response, counter-screen, biochemical, HTS; shares compounds with MITF primary; AlphaScreen optical interference counterscreen, cell-free; IC50, µM; 480 compounds, 6% hits; AID 1259373, 2018; call rule not given here
AlphaScreen intf2: AlphaScreen optical interference compounds, counter-screen for MITF inhibitor project, biochemical, triplicate; shares compounds with MITF primary; 4,700 compounds, 7.6% hits; LysRS AlphaScreen counterscreen, signal interference; inhibition, % at 2.6 µM;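 active means inhibition above a cutoff derived from the DMSO control wells, cut at about 30% in these data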
Hits are given with their value.

Screening C[C@H](O)[C@H]1NC(=O)[C@H]2CN(Cc3cnn(-c4ccccc4)c3)CCN2C1=O returned GPR151 activ inactive, FBW7 act inactive, TEAD-YAP block inactive and MITF primary inactive.
Screening COc1ccc(C(CC(=O)O)NC(=O)c2ccc([N+](=O)[O-])cc2)cc1 (stereo not given) returned GPR151 activ inactive, FBW7 act inactive, TEAD-YAP block inactive and MITF primary inactive.
Screening CCOC(=O)CS(=O)CC(=O)Nc1ccc(Cl)c(Cl)c1 (stereo not given) returned GPR151 activ inactive, FBW7 act inactive, TEAD-YAP block inactive and MITF primary inactive.
`O=C(NNc1nc2ccccc2s1)Nc1ccccc1` gave GPR151 activ inactive, FBW7 act inactive, TEAD-YAP block inactive and MITF primary inactive.
Screening CCSc1nnc(NC(=O)c2c(-c3ccccc3Cl)noc2C)s1 returned GPR151 activ inactive, FBW7 act inactive, TEAD-YAP block inactive, MITF primary 114, MITF inh conf inactive and AlphaScreen intf2 inactive.
Screening CCOC(=O)CCCCC(=O)c1[nH]c(=O)n(C(=O)c2ccccc2)c1C returned GPR151 activ inactive, FBW7 act inactive, TEAD-YAP block inactive, MITF primary 89.3, MITF inh conf 115.1 and AlphaScreen intf2 98.3.
Screening O=C(NC1CCN(S(=O)(=O)c2ccccc2C(F)(F)F)CC1)c1ccco1 returned GPR151 activ inactive, FBW7 act inactive, TEAD-YAP block inactive, MITF primary 77, MITF inh conf inactive and AlphaScreen intf2 inactive.
O=C1C2C3C=CC(C3)C2C(=O)N1c1ccc2c(c1)CCC2 (stereo not given) was read as GPR151 activ inactive, FBW7 act inactive, TEAD-YAP block inactive, MITF primary 79, MITF inh conf inactive and AlphaScreen intf2 inactive.
Screening c1ccc(-c2ccccc2OCCOCCN2CCNCC2)cc1 returned GPR151 activ inactive, FBW7 act inactive, TEAD-YAP block inactive, MITF primary 76, MITF inh conf inactive and AlphaScreen intf2 inactive.
Screening COc1ccc(CN2CCN(Cc3cccc(F)c3)CC2)cc1OC returned GPR151 activ inactive, FBW7 act inactive, TEAD-YAP block inactive, MITF primary 64, MITF inh conf inactive and AlphaScreen intf2 inactive.
For CC(NC(=O)CN(C)CC(=O)Nc1ccccc1Br)c1ccccc1 (stereo not given) the results were GPR151 activ inactive, FBW7 act inactive, TEAD-YAP block inactive, MITF primary 66, MITF inh conf inactive and AlphaScreen intf2 inactive.
CC(=O)c1ccc(OCC(=O)NCC2CCC3(CCN(Cc4ccncc4)CC3)O2)cc1 (stereo not given) was read as GPR151 activ inactive, FBW7 act inactive, TEAD-YAP block inactive and MITF primary inactive.
Screening Oc1ccc(C2=Nn3c(nnc3-c3ccccc3Cl)SC2)cc1O returned GPR151 activ inactive, FBW7 act inactive, TEAD-YAP block 63 and MITF primary inactive.
For O=C(NCc1cccs1)C1CC12CCN(C1CCSCC1)CC2 (stereo not given) the results were GPR151 activ inactive, FBW7 act inactive, TEAD-YAP block inactive and MITF primary inactive.
Screening CCCCCOC(=O)c1ccc(N2C(=O)c3cccc([N+](=O)[O-])c3C2=O)cc1 returned GPR151 activ inactive, FBW7 act inactive, TEAD-YAP block inactive and MITF primary inactive.
`Cc1oc(-c2ccc(Cl)cc2)nc1CSCC(=O)N1CCC2(CC1)OCCO2` gave GPR151 activ inactive, FBW7 act inactive, TEAD-YAP block 38.4 and MITF primary inactive.
For Cc1c(C(=O)Nc2cccc(C(F)(F)F)c2)sc2ncnc(N3CCC(C)CC3)c12 the results were GPR151 activ inactive, FBW7 act inactive, TEAD-YAP block inactive and MITF primary inactive.
O=C(C1CCN(Cc2cccc(O)c2)CC1)N1CCN(c2ccccc2F)CC1 was read as GPR151 activ inactive, FBW7 act inactive, TEAD-YAP block inactive, MITF primary 76, MITF inh conf inactive and AlphaScreen intf2 inactive.
`COCCCNC(=O)c1cnn2c(C)c(Cc3cccc(Cl)c3)c(C)nc12` gave GPR151 activ inactive, FBW7 act inactive, TEAD-YAP block inactive and MITF primary inactive.
Screening CCOc1ccc(NC(=O)CSc2nnc(-c3ccncc3)n2CCCN(C)C)cc1 returned GPR151 activ inactive, FBW7 act inactive, TEAD-YAP block inactive, MITF primary 53, MITF inh conf inactive and AlphaScreen intf2 inactive.
`COc1cc(Nc2nc(Nc3ccc(NC(C)=O)cc3)c3ncn(CCN4CCCC4=O)c3n2)cc(OC)c1OC` gave GPR151 activ inactive, FBW7 act inactive, TEAD-YAP block inactive and MITF primary inactive.
`FC(F)(F)c1ccccc1CN1CCN(Cc2ccc3ccccc3c2)CC1` gave GPR151 activ inactive, FBW7 act inactive, TEAD-YAP block inactive, MITF primary 83, MITF inh conf inactive and AlphaScreen intf2 inactive.
Screening CCOC(=O)CSc1nnnn1-c1ccccc1F returned GPR151 activ inactive, FBW7 act inactive, TEAD-YAP block inactive and MITF primary inactive.
COCCOC(=O)c1c(C)oc2ccc(OCC(=O)c3ccc(F)cc3)cc12 was read as GPR151 activ inactive, FBW7 act inactive, TEAD-YAP block inactive and MITF primary inactive.
`CCOC(=O)Cn1cc(C=O)c2ccccc21` gave GPR151 activ inactive, FBW7 act inactive, TEAD-YAP block inactive and MITF primary inactive.
Cc1ccc(SCCCCN2CCNCC2)cc1 was read as GPR151 activ inactive, FBW7 act inactive, TEAD-YAP block inactive, MITF primary 61.0, MITF inh conf inactive and AlphaScreen intf2 inactive.
For CCC(C)NC(=O)C1=C(C)C(=O)OC12CCCCCC2 (stereo not given) the results were GPR151 activ inactive, FBW7 act inactive, TEAD-YAP block inactive and MITF primary inactive.
For O=C(c1ccc(F)cc1)N1CCN(C2CCN(Cc3ccccc3)CC2)CC1 the results were GPR151 activ inactive, FBW7 act inactive, TEAD-YAP block inactive, MITF primary 57, MITF inh conf inactive and AlphaScreen intf2 inactive.
Screening c1ccc2c(c1)ncn2CC1CCN(Cc2cn3ccccc3n2)CC1 returned GPR151 activ inactive, FBW7 act inactive, TEAD-YAP block inactive, MITF primary 89, MITF inh conf 29, AS interf DR inactive and AlphaScreen intf2 inactive.
Screening Cc1ccc(-c2ncn(-c3ccc(Nc4ncc5cccc(-c6ccc7c(c6)OCO7)c5n4)cc3)n2)cn1 returned GPR151 activ inactive, FBW7 act inactive, TEAD-YAP block inactive and MITF primary inactive.
